TRb SRC2 PPI: disrupts binding of human TR beta to SRC2 | AID 1469 | TRbeta-SRC2 peptide binding, fluorescence polarization; receptor liganded with 1 µM T3 | 280,000 tested, 0.065% active | Potency, µM (highest dose often 106 µM), inactives show at the highest dose activity change, negative = inhibition, hits mostly inhibitors | P10828;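 further: plate controls were bound peptide for no effect and peptide without receptor for full effect; nearly all actives have a fitted effect of over 50% in size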
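Assay buffer: 20 mM Tris-HCl, 100 mM NaCl, 10% glycerol, 1 mM EDTA, 0.01% NP-40, 1 mM DTT, 1 uM T3, 5% DMSO; TRb LBD 0.6 uM, Texas Red SRC2 20 nM; FP after 5 hr.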
Tau fibril FP: tau fibrillization inhibition (FP). P10636. K18 P301L tau heparin fibrillization, Alexa594 FP, 6 h. Potency, µM (doses to about 57.7 µM), for the others: at the top dose activity, negative = inhibition, most hits filed as inhibitors. 280,000 tested, 0.39% active; further: nearly all actives have a fitted effect of over 55% in size
Target sequence (P10636 561-689 P618L limits assumed): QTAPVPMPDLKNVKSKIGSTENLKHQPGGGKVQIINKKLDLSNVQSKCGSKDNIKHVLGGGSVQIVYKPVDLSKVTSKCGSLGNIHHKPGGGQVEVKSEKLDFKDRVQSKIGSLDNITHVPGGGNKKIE
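Quantitative HTS format: compounds meet 15 uM recombinant K18 P301L tau and Alexa 594-tau tracer in 100 mM sodium acetate pH 7; 20 uM heparin triggers fibrillization at 37 C over 6 hr; FP gives the signal.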
Tau ThT inhib: tau fibrillization inhibition (ThT binding) | recombinant tau K18 P301L, heparin-induced fibrillization, ThT fluorescence | Potency, µM (doses to about 57.4 µM), for the others: top-dose activity, negative = inhibition, actives largely listed as inhibitors | 270,000 tested, 2.1% active; further: nearly all actives have a fitted effect of over 55% in size
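Heparin-induced (20 uM) aggregation of recombinant human K18 P301L tau, 15 uM unlabeled with 0.24 uM labeled, pH 7 acetate buffer, 6 hr at 37 C with compound. Fibrils quantified by 30 uM ThT fluorescence after 1 hr ambient incubation.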
Tau fluor cs: counter-screen for tau fibril formation inhibitors; 280,000 tested, 0.93% active; Potency, µM (highest dose often 57.7 µM), for the others: at the highest dose activity change, negative = decrease; tau K18 P301L Alexa594 fluorescence, heparin fibrillization; AID 1463; further: nearly all actives have a fitted effect of over 55% in size
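Human tau K18 P301L (15 uM unlabeled, 0.24 uM Alexa 594-labeled) in 100 mM sodium acetate pH 7 with 20 uM heparin, 6 hr at 37 C. ThT 30 uM added, 1 hr ambient; Alexa 594 FP and total fluorescence read at 555/632 nm.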
TexasRed fluor: alters Texas Red total fluorescence, flagging assay interference | Potency, µM (highest dose often 106 µM), without a hit: at the highest dose fluorescence change, negative = quenching | TRb/SRC2 Texas Red total fluorescence interference | 280,000 tested, 0.29% active; active means well fitted curve in either direction with a large enough effect; inconclusive means small, poorly fitted or top-dose-only effect
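Flags fluorescent or light-absorbing compounds by total fluorescence, S + 2P, at 555 nm excitation and 632 nm emission. Mixture: 20 nM Texas Red SRC2 peptide, 0.6 uM human TRb LBD, 1 uM T3, 5% DMSO; compound exposure 5 h at ambient temperature.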
An asterisk follows results filed as active; u = inconclusive; x = no result shown; [ ] = remark or other dose. This is a sample that favours compounds with a hit; in the whole collection about 3% have one here. Unless noted, the call rests on the fitted dose curve; in most records, active means well fitted curve in the direction sought with a large enough effect; inconclusive means small, poorly fitted or top-dose-only effect, or another doubt; inactive means no such curve, though single readings can be large; an effect the other way counts as inactive or inconclusive. Unless noted, on the % scale 0 is the no-effect control and ±100 the full control effect; potency means the concentration at half of the fitted maximal effect.

SMILES	TRb SRC2 PPI	Tau fibril FP	Tau ThT inhib	Tau fluor cs	TexasRed fluor
Cc1nn(-c2ccccc2)c(N)c1N=Nc1cccc(S(=O)(=O)N2CCOCC2)c1	-6.4%	5.7%	u	u	-7.0%
CC(NC(=O)c1sc2cc([N+](=O)[O-])ccc2c1Cl)C(C)(C)C (stereo unspecified)	-0.1%	u	22.4µM*	-26.4%	-4.1%
COc1ccc2c(c1)-c1nc(N)sc1CC2	7.0%	u	31.6µM*	u	-0.9%
COc1cccc2c1C(=O)c1c(O)c3c(c(O)c1C2=O)C[C@](O)(C(=O)CO)C[C@H]3O[C@@H]1C[C@H](N)[C@H](O)[C@H](C)O1	14.1µM*	x	x	x	15.8µM*[fluorescent]
Cc1[nH]nc(Nc2ccc(Br)cc2)c1[N+](=O)[O-]	-2.1%	-2.0%	6.31µM*	-28.1%	-5.9%
CCOC(=O)c1c(C)[nH]c(C)c1S(=O)(=O)N1CCN(c2ccccc2OC)CC1	1.8%	-0.5%	3.9%	-4.0%	-8.3%
Nc1nonc1C(=O)N/N=C/c1cccc([N+](=O)[O-])c1	2.0%[53 µM]	13.3%	-5.5%	9.8%	-3.5%[53 µM]
O=[N+]([O-])c1ccc(N/N=C/c2c[nH]c3ccccc23)c(S(=O)(=O)Nc2ccc(Cl)cc2)c1	4.2%	-10.5%	3.16µM*	3.16µM*[quencher]	0.7%
COc1cccc(-n2c(=O)c3sc4ccccc4c3n(CC(=O)Nc3cccc(Cl)c3)c2=O)c1	-0.1%	22.4µM*	11.6%	u	-1.0%
COc1ccc(NC(=O)c2cc(S(=O)(=O)N3CCOCC3)cn2C)cc1Cl	-13.8%	-9.3%	-3.8%	-1.5%	10µM*[quencher]
COCCCN1C(=O)/C(=C/c2ccc(CNS(=O)(=O)c3ccccc3)o2)C(C(=O)OC)=C1C	-2.9%	u	14.1µM*	-19.1%	3.7%
Cc1ccc2nc(N/N=C\c3ccc([N+](=O)[O-])o3)nc(-c3ccccc3)c2c1	1.3%	12.8%	3.16µM*	10µM*[quencher]	-6.6%
CCc1ccc(S(=O)(=O)ON2C(=O)c3ccccc3C2=O)cc1	-0.8%	u	15.8µM*	-13.1%	-6.9%
Fc1ccc(-c2nc3cnccn3c2NC2CCCC2)cc1	5.5%	-5.9%[2.34 µM]	-6.8%	-8.1%	-1.9%
c1ccc2c(c1)CCN(C1=Nc3cccc4cccc1c34)C2	5.6%	-14.0%	15.8µM*	-13.8%	2.2%
O=C(O)CCC(=O)Nc1sc2c(c1C(=O)Nc1ccccc1)CCCCC2	-8.9%	u	14.1µM*	-29.8%	-3.5%
COc1ccc(-c2noc(-c3ccc(N4CCCC4)c([N+](=O)[O-])c3)n2)cc1	5.5%	-0.1%	-1.4%	-7.8%	0.9%
Cc1cc(NC(=O)Nc2ccc3c(ccn3C)c2)sn1	4.1%	u	u	12.6µM*[quencher]	-5.5%
Cc1cc(=O)n(CC(=O)NC(C)c2ccccc2)c2c1c(C)nn2-c1cccc(F)c1 (stereo unspecified)	-23.5%	-3.6%	-3.1%	-9.0%	251µM*[quencher]
O=C(O)CC/C(=N\Nc1ccc([N+](=O)[O-])cc1)c1ccccc1	-2.2%	14.7%	7.94µM*	u	-2.6%
Cc1cccc(NC(=O)C(=O)NCC(c2cccnc2)N2CCOCC2)c1 (stereo unspecified)	-4.5%	-7.8%	-10.3%	-5.7%	3.9%
COc1ccc2nc(NC(C)=O)sc2c1	-17.0%	-2.4%	-5.9%	-2.1%	1.1%
COc1ccc(S(=O)(=O)N=C2C=C(C)C(=O)C(C)=C2)cc1	-3.1%	7.2%	-23.7%	-20.6%	-3.3%
O=[N+]([O-])c1ccc(/C=N/Nc2nc(N3CCCC3)nc(N3CCCC3)n2)o1	-2.8%	-5.8%	17.8µM*	-20.7%	-3.6%
OCCN1CCN(C(c2cccs2)c2ccc3cccnc3c2O)CC1 (stereo unspecified)	-1.7%	u	u	-16.4%	0.1%

Compound activity deposited in PubChem by National Center for Advancing Translational Sciences (NCATS).
